Reference: PubChem BioAssay (NCI)
Compounds without any hit were thinned out: in the full panel of roughly 83,000, 20% have a hit.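 Negative percent growth values reflect cell death: -40 means 40% of the cells present at the start died, and -100 means all died.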 Unmarked numbers belong to inactive results. Activity calls are given as the source filed them. Rule for the calls: active = growth percent below 10; inactive = the rest.

Legend:
Assay in all cases: NCI-60 one-dose screen, 48 h (100 = growth as untreated, 0 = no growth, -100 = all killed)
Conditions in all cases: 10 µM unless noted
SK-MEL-2 melanoma = system: SK-MEL-2 melanoma
EKVX NSCLC = system: EKVX NSCLC
SN12C renal = system: SN12C renal
UO-31 renal = system: UO-31 renal
TK-10 renal = system: TK-10 renal
ACHN renal = system: ACHN renal
CAKI-1 renal = system: CAKI-1 renal
A498 renal = system: A498 renal
CCRF-CEM leukemia = system: CCRF-CEM leukemia
MOLT-4 leukemia = system: MOLT-4 leukemia

| SMILES | growth (SK-MEL-2 melanoma) | growth (EKVX NSCLC) | growth (SN12C renal) | growth (UO-31 renal) | growth (TK-10 renal) | growth (ACHN renal) | growth (CAKI-1 renal) | growth (A498 renal) | growth (CCRF-CEM leukemia) | growth (MOLT-4 leukemia) |
| --- | --- | --- | --- | --- | --- | --- | --- | --- | --- | --- |
| CC(NC(=O)c1ccccc1)C(=O)Nc1ccccc1 (stereo not given) | 104% | 105% | 109% | 94.9% | 103% | 103% | 107% | 103% | 90.4% | 101% |
| CCOC(=O)c1ccc2c(c1)nc(-c1ccc(Cl)cc1)n2-c1cc(C(C)(C)C)[nH]n1 | 38.7% | 47.6% | 60.5% | 36.3% | 84.9% | 35.8% | 25.5% | 45.3% | 22.3% | 9.68% (active) |
| O=C(Cc1ccc([N+](=O)[O-])cc1)Oc1ccccc1 | 102% | 128% | 106% | 77% | 104% | 110% | 117% | 107% | 99.3% | 108% |
| O=C(CCl)Nc1ccc2c(c1)C(=O)c1ccccc1C2=O | 19.1% | 57% | -21.3% (active) | 46.6% | -27.9% (active) | -67.8% (active) | 0.23% (active) | 44% | -46.2% (active) | -29.1% (active) |
| COc1ccc(Cl)cc1Nc1nc(C(F)(F)F)ccc1C(=O)NN | 11.7% | 27.9% | 35.7% | 33.6% | 26.1% | 6.99% (active) | 20.5% | 75.3% | -76.5% (active) | 24.5% |
| Clc1ccccc1CNc1c2ccccc2nc2ccccc12 | 55.6% | 25.9% | 27.8% | 17.5% | 42.5% | 12.2% | 25.2% | -5.85% (active) | 10.7% | 5.14% (active) |
| CN1C(=O)C(C(=O)/C=C/c2ccccc2C(=O)O)C(=O)N(C)C1=O | 106% | 105% | 101% | 87% | 102% | 108% | 90% | 104% | 91.9% | 97.1% |
| O=C(Nc1ccc([N+](=O)[O-])cc1)c1cc2ccccc2cc1O | -66.7% (active) | 2.38% (active) | 1.45% (active) | -7.29% (active) | -19.5% (active) | -6.44% (active) | -13.7% (active) | -42.5% (active) | 1.14% (active) | -7.97% (active) |
| CCCCCCCCCCCCCCCCCC(=O)[O][Sn]([CH2]CCC)([CH2]CCC)[CH2]CCC | -60.7% (active) | -40.1% (active) | -47.2% (active) | -92.4% (active) | -93.6% (active) | -96.8% (active) | -86.5% (active) | -98% (active) | 1.06% (active) | 4.55% (active) |
| Cc1ccncc1NC=O | 108% | 101% | 110% | 96.2% | 102% | 115% | 95.8% | 103% | 104% | 108% |
| COc1cnc2c(c1)C(=O)c1c-2n(CCCN2CCCC2)c(=O)c2cc(Cl)ccc12 | 65.2% | 46.6% | 27.5% | 15.9% | 39.4% | 7.7% (active) | 42.4% | -9.2% (active) | -38.1% (active) | -24.4% (active) |
| CCCCCCCC/C=C/CCCCCCCC1=NC(C)(C)CN1c1ccccc1 | 92.6% | 105% | 95.5% | 61.7% | 118% | 101% | 90.1% | 105% | 64.2% | 85.7% |
| O=[N+]([O-])c1ccc(SSc2ccc([N+](=O)[O-])cc2Cl)c(Cl)c1 | 104% | 87.9% | 93.4% | 64.7% | 105% | 97.7% | 87.7% | 22.7% | 98.9% | 78.1% |
| Clc1nnc2c3ccccc3ccn12 | 108% | 105% | 109% | 98.8% | 106% | 105% | 93% | 106% | 92.6% | 104% |
| COc1ccc(/C=C/c2nc(NCCCN(C)C)c3ccccc3n2)cc1 | -50.9% (active) | 64.3% | 86.7% | 81.9% | 89.3% | 122% | 87.7% | 93.6% | -44.9% (active) | -46% (active) |
| O=[N+]([O-])c1ccc(N/N=C/c2ccccc2O)nc1 | 35% | 29.7% | 37.7% | 25.5% | 26.2% | 27.3% | 4.68% (active) | 97.8% | 17.1% | 14.3% |
| COc1cc(/C=C2\CN(C(=O)OC(C)(C)C)C/C(=C\c3ccc(O)c(OC)c3)C2=O)ccc1O | 86.2% | 92.8% | 88.9% | 81% | 105% | 100% | 74.2% | 104% | 101% | 47.4% |
| COc1ccc2nc(C)cc(Sc3nc4ccccc4s3)c2c1 | -99.6% (active) | 42.1% | 40.5% | 16.7% | 61.4% | 33.7% | -41.8% (active) | 40.7% | 7.21% (active) | -21.2% (active) |
| COc1cc(C2CC(c3ccc(Cl)cc3)=NN2C=O)ccc1Oc1ccnc2cc(Cl)ccc12 (stereo not given) | 86.7% | 59% | 77.3% | 80.8% | 83% | 41% | 58.5% | 62.6% | 68.8% | 62% |
| COc1ccccc1/C=C/C(=O)CCC(=O)O | 102% | 105% | 100% | 85.2% | 110% | 101% | 99% | 130% | 96.3% | 100% |
| COc1ccc(/C=C(\C#N)c2cc(OC)c(OC)c(OC)c2)cc1 | 64.7% | 54.7% | 27.9% | 28.5% | 74.1% | 24.7% | 41.4% | 7.06% (active) | 14.9% | 8.39% (active) |
| S=C(Cc1ccccc1)N1CCN(c2ccccc2Cl)CC1 | 99.7% | 94.5% | 107% | 82.4% | 116% | 108% | 85.2% | 90.7% | 89.1% | 82.1% |
| O=C(Nc1ccncc1)C(=O)c1cn(S(=O)(=O)c2cccc(Cl)c2F)c2ccccc12 | 60.6% | 59.2% | 82.9% | 56.9% | 112% | 101% | 68.3% | 72% | 66.4% | 60.2% |
| COc1ncnc2[nH]cc(CN3CCN(c4ccc(F)cc4)CC3)c12 | 103% | 97.9% | 102% | 94.3% | 90.1% | 104% | 98.8% | 80% | 97.1% | 105% |
| COc1cc2c(c(OC)c1O)C(=O)C(OC)C(c1ccc(O)c(O)c1)O2 (stereo not given) | 46.9% | 46.8% | 26.6% | 44.8% | 66.1% | 21.6% | 28.4% | -18.3% (active) | -5.15% (active) | 9.18% (active) |
| O=c1c2cc(Cl)ccc2oc2ccc(OCCCCCN3CCCCC3)cc12 | 64.8% | 70.3% | 65.1% | 60.7% | 69.2% | 94.8% | 70.8% | 75.6% | 39.8% | 25.2% |
| Cc1cccc(N=NC(=S)NNc2cccc(C)c2)c1 | 111% | 98.3% | 102% | 81.6% | 136% | 92.1% | 94.5% | 87.3% | 86.6% | 98.4% |
| CN1C(=O)N(C)C2C1NN=c1s/c(=C\c3ccsc3)c(=O)n12 (stereo not given) | 56.4% | 65.8% | 58.8% | 56% | 76.8% | 47% | 35.7% | 7.47% (active) | 28.8% | 49.7% |
